High-throughput results: PubChem BioAssay, National Center for Advancing Translational Sciences (NCATS)
Nrf2 ARE act = activators of Nrf2 (ARE) signaling; AID 624171; AREc32 ARE-luciferase reporter (MCF7-derived line), luminescence, 24 h; Potency, µM (top dose mostly 46.1 µM), most hits filed as activators; 410,000 compounds, 0.31% hits; note: nearly all actives have a fitted effect of over 65% in size
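AREc32_Fluc, 1000 cells/well, OPTI-MEM + 5% FBS, o/n 37 deg C 5% CO2; 23 nL cpd by pin tool, 24 hr; Steady-Glo 30 min RT, luminescence.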
Nrf2 block = inhibitors of Nrf2 signaling; A549 ARE-Fluc reporter, luciferase luminescence, 18-24 h; Potency, µM (highest dose often 46 µM), actives largely listed as inhibitors; 360,000 compounds, 2.1% hits; AID 504444; note: nearly all actives have a fitted effect of over 60% in size
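In this cell-based qHTS, ARE-driven firefly luciferase in A549 cells reports Nrf2 activity; the luminescent signal after BugLite lysis is the measured value, with a prior CellTiter-Fluor read for cell health.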
A549 tox = A549 cytotoxicity, counter-screen for Nrf2 inhibitors | Potency, µM (highest dose often 46 µM), usual class: inhibitors | 390,000 compounds, 0.16% hits | A549 ARE-Fluc cells, CellTiter-Fluor viability, 18-24 h
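Cytotoxicity counterscreen: CellTiter-Fluor fluorescence was measured in A549 ARE_Fluc cells after 18-24 h of compound exposure in a concentration series. The subsequent BugLite luminescent read reports ARE-luciferase activity.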
S2 tox = cell viability loss in ATXN counter-screen | S2 cells (HEK-293 line with an ATXN2-luciferase reporter) viability, CellTiter-Fluor protease fluorescence, 24 h | Potency, µM (doses to about 56.7 µM), usual class: cytotoxic | 400,000 compounds, 0.49% hits | AID 651635; note: nearly all actives have a fitted effect of over 40% in size
ATXN2 expr inh = reduces ATXN2 reporter expression in HEK-293 cells | Potency, µM (doses to about 57 µM), usual class: inhibitors | 360,000 compounds, 0.72% hits | HEK-293 ATXN2-luciferase reporter, luminescence, 24 h; note: nearly all actives have a fitted effect of over 55% in size
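ATXN2-luciferase reporter cells (luciferase flanked by upstream and downstream ATXN2 gene portions) were treated 24 h at 37 °C with compounds at up to 57 uM. SteadyGlo luminescence gave expression; GF-AFC fluorescence gave viability.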
A number is an active result; - = inactive; ? = inconclusive; . = not tested or not shown; [ ] = another dose, or the depositor's remark. Only some compounds are listed: those with a hit (about 2.9% of all), similar ones and a draw of the others. Calls come from the whole dose curve; as a rule, active = well fitted curve in the direction sought with a large enough effect; inconclusive = small, poorly fitted or top-dose-only effect, or another doubt; inactive = no such curve, though single readings can be large; an effect the other way counts as inactive or inconclusive.

SMILES	Nrf2 ARE act	Nrf2 block	A549 tox	S2 tox	ATXN2 expr inh
CC1(C)CC2CC(C)(CN2CC(O)c2ccccc2)C1 (stereo unspecified)	-	-	-	-	.
O=C(CCn1cnc2ncccc2c1=O)N1CCN(c2cccc(Cl)c2)CC1	-	-	-	-	-
CSC1=NC(C)(C)C=C(/C=C/c2ccc(Cl)cc2)N1	5.6µM	-	-	?	?
CCOCC(=O)Nc1ccc2c(c1)OCCO2	-	-	-	-	-
Cc1ccc(-c2nn(-c3ccccc3)cc2/C=C/C(=O)OCC(=O)NC2CC2)o1	-	-	-	?	-[11.3 µM]
O=C1c2cccnc2C(=O)N1Cc1ccc(S(=O)(=O)NCc2ccco2)cc1	-	-	-	-	-
O=c1c2ccccc2nc(SCc2nc3ccccc3s2)n1Cc1ccco1	-	4.6µM	-[1.84 µM]	-	-
O=C(Nc1nnc(S(=O)(=O)N2CCCCCC2)s1)c1ccccc1F	-	?	-	-	-
CCC(Cc1ccccc1)NC(=O)c1cccc(Nc2nc3ccccc3nc2-n2nc(C)cc2C)c1 (stereo unspecified)	-	-	-	-	-
COc1ccc(NC(=O)N(C)[C@H]2C[C@H]3c4[nH]c5ccc(-c6ccc(OC)cc6)cc5c4CCN3C(=O)[C@H]2[C@H](C)O)cc1	-	.	.	?	?
CCc1ccc(C(=O)c2cn(Cc3ccccc3)c3cc(OC)c(OC)cc3c2=O)cc1	-	?	21µM	?	-
O=C(c1ccc(Cl)c(S(=O)(=O)N2CCCC2)c1)N1CCN(c2ccc(F)cc2)CC1	-	?	-	-	-
CC(=O)N1CCOc2ccc(S(=O)(=O)N3CCC(C(=O)Nc4ccc(C)cc4)CC3)cc21	-	?	-	?	-
CC(=O)Nc1ccc(NC(=O)c2ccc(N(C)S(=O)(=O)c3ccc(C)cc3)cc2)cc1	-	-	-	-	-
Cc1nn(C)c(C)c1CN(C)C(=O)c1nn2c(c1Br)NC(c1cccs1)CC2C(F)(F)F (stereo unspecified)	-	8.2µM	-	-	-
CCOc1ccc2oc(=O)cc(CN3CCN(C(=O)c4ccco4)CC3)c2c1	-	-	-	-	-
CCn1c(CC(=O)Nc2ccc(C)c(Cl)c2)nnc1SCCOc1ccc(OC)cc1	-	-	-	-	-
COc1ccc(/C=C2/SC(=O)N(CCNC(=O)C3CCCN3C(=O)c3cccs3)C2=O)cc1 (stereo unspecified)	-	-	-	-	.
O=C(CCCOc1ccc(Br)cc1)Nc1ccc(S(=O)(=O)N2CCOCC2)cc1	-	15µM	-	-	?
CCOc1ccc(Nc2nc3cc(S(=O)(=O)CC)ccc3o2)cc1	-	-	-	-	-
COc1ccc(CNc2ncnc3sccc23)cc1OC	-	10µM	-	-	-
Cc1cc(NC(=O)c2ccc(Cl)c(S(=O)(=O)N3CCCCC3)c2)no1	-	23µM	-	-	-
CCC(=O)Nc1ccc(N2CCCCC2)c(C(=O)Nc2ccc(OC)cc2)c1	-	18µM	-	-	-
CCOC(=O)[C@@H]1[C@H]2COc3cc(OC)ccc3[C@@H]2N2C(=O)N(c3ccc(Cl)cc3)C(=O)[C@@]12C	-	-	-	-	-
CCc1nnc(N2CCN(c3ncnc4c3oc3ccccc34)CC2)s1	-	10µM	-	-	-
SMILES	Nrf2 ARE act	Nrf2 block	A549 tox	S2 tox	ATXN2 expr inh
CN(c1ccccc1)S(=O)(=O)c1ccc(C(=O)Nc2nnc(-c3ccc(F)cc3)o2)cc1	-	23µM	-	-	?
Cc1cccc(C(=O)Nc2ccccc2SCc2cc(=O)c3cccc(C)c3[nH]2)c1	-	.	-	?	-
CCC(=O)/C=C1/Sc2ccccc2N1CC	-	.	-	-	-
Cc1cc(N2CCN(S(=O)(=O)c3ccc(Cl)cc3)CC2)c2ccccc2n1	-	21µM	-	?	?
COc1cccc(CNc2nc3cc(-c4ccccc4)sc3c(=O)n2C)c1	-	.	.	-	-
S=C(NCC1(c2ccccc2)CCCC1)Nc1ccccc1	-	16.4µM	-	-	?
O=c1c(-c2ccccc2)c1-c1ccccc1	.	.	.	8.9µM	8.9µM
Cn1c(=O)c2cc(NC(=O)Cc3ccccc3F)ccc2n1-c1ccc(C(C)(C)C)cc1	-	.	.	?	-
COc1ccc(OC2CCN(S(=O)(=O)c3ccc(F)cc3)CC2)cc1	-	-	-	-	-
Cc1ccc(NC(=O)c2ccc(Cl)c(S(=O)(=O)N3CCCCC3)c2)nc1	-	21µM	-	-	-
COc1ccc(CCNc2ncnc3cc(OC)c(OC)cc23)cc1OC	-	20.6µM	-	-	-[11.3 µM]
COc1cccc(CNC(=O)CN(c2cc(C)cc(C)c2)S(=O)(=O)c2c(C)noc2C)c1	-	-	-	-	-
CCOc1ccc(OCC)c(NC(=O)CN(c2ccc(C)cc2)S(=O)(=O)c2c(C)noc2C)c1	-	-	-	-	-
Cc1ccc(C)c(NC(=O)COc2coc(CN3CCc4ccccc4C3)cc2=O)c1	-	10.3µM	-	-	?
CNc1c2cccc(C)c2nc2c(C(=O)NCCN(C)C)cccc12	-	1.5µM	4.6µM	.	?
c1ccc(-c2nnc(-c3ccncc3)o2)cc1	-	?	-	-	-
c1csc(-c2nc(-c3ccc(-c4ccon4)s3)no2)c1	5.6µM	?	-	-	-
O=C(Nc1ccc2oc(-c3cccnc3)nc2c1)c1ccc(-c2ccccc2OC(F)(F)F)o1	-	0.65µM	-	?	-
COc1ccc2cc(C3CC(c4cccs4)=NN3C(C)=O)c(Cl)nc2c1 (stereo unspecified)	-	-	-	-	-
CN(c1ccccc1)S(=O)(=O)c1ccc(NC(=O)c2ccc(-c3ccccc3)cc2)cc1	-	15µM	-	-	?
CC(=O)Nc1ccc(Nc2nc(-c3sc(NC(C)=O)nc3C)cs2)cc1	-	-	-	?	-
CCC(=O)N1CCc2cc(Br)cc(S(=O)(=O)N3CCC(C(=O)Nc4ccccc4F)CC3)c21	-	13µM	-	-	-
CC(=O)c1ccc(NC(=O)c2ccc(-c3nc(CSc4ccccc4)c(C)o3)cc2)cc1	-	10.3µM	-	.	.
CCN(CC)CC(C)CNC(=O)c1cc(-c2ccc(Br)s2)nc2ccccc12 (stereo unspecified)	-	-[9.27 µM]	-	.	28µM
COc1ccccc1NC(=O)c1ccc(NC(=O)c2ccco2)cc1	-	?	-	-	-
COc1cc(Cn2c(=O)oc3ccc(C)cc32)ccc1OCCC(C)C	-	20.6µM	-	-	-
COc1ccc(C(=O)Nc2cc(-c3ccccc3)nn2-c2ccccc2)cc1	-	.	-	?	-
CC(C)CC(=O)Nc1ccc(N2CCN(S(C)(=O)=O)CC2)cc1	-	-	-	-	-
CC1CCCCC1NC(=O)C1CCN(c2c3c(nc4ncnn24)CCC3)CC1 (stereo unspecified)	-	-	-	-	-
Cc1nnc(N(C(=O)c2cnccn2)c2ccccc2)s1	-	-	-	-	-
